Data taken from publication PMC4081100, “A DNA-binding-site landscape and regulatory network analysis for NAC transcription factors in Arabidopsis thaliana”.

molecular target: T1, GST-NAP(1-166) (Arabidopsis thaliana, UniProt O49255 1-166); assay: universal protein binding microarray (PBM); transcription factors of Arabidopsis thaliana; high values mean tight binding; settings: protein: recombinant; tags: GST; chain copies: 2; dsDNA, one strand shown
T1 sequence: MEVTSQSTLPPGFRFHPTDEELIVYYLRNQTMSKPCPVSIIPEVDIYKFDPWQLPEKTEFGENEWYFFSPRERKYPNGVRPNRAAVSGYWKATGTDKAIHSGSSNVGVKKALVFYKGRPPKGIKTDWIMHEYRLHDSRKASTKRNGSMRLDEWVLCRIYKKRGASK
Procedure, shortened: (§1)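 GST-tagged NAC-domain, full-length or DNA-binding-domain proteins were induced in cells, with zinc acetate added for zinc-finger proteins. They were purified on glutathione–Sepharose 4B and quantified by A280 or anti-GST western blot. Each was applied at 200 to 500 nM final, in duplicate, to custom all-10-mer Agilent 4 × 180K arrays made double-stranded by primer extension, with gapped and ungapped 8-mers scored. Binding is the normalised enrichment score (E-score).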

Sequence | binding signal
TGCACGCA | 0.265 E-score
CGACACGC | 0.194 E-score
TACACGTA | 0.386 E-score
ATGGCGTG | 0.161 E-score
ACGTCACC | 0.356 E-score
ACGTTAAC | 0.218 E-score
ATACACGC | 0.256 E-score
GACGTGTA | 0.327 E-score
ACACGCGA | 0.147 E-score
ATAACGTG | 0.165 E-score
AACGTACG | 0.212 E-score
CACACGTC | 0.172 E-score
CACGCCAC | 0.292 E-score
GCGTACGC | 0.226 E-score
ACACGTTA | 0.222 E-score
TATACGCA | 0.25 E-score
CACGCTTC | 0.109 E-score
CACGCATC | 0.309 E-score
ATGCCGTG | 0.397 E-score
GTACGCCA | 0.0526 E-score
CACGTCAC | 0.344 E-score
TGCGTGAA | 0.189 E-score
ACGCTAAC | 0.0585 E-score
ACGTAAAC | 0.368 E-score
ACGCAAGC | 0.294 E-score
ACACGCAT | 0.332 E-score
ATGTCGTG | 0.2 E-score
TCACGGAA | 0.383 E-score
ATTTCGTG | 0.133 E-score
ACGGAACA | 0.336 E-score

molecular target: T2, GST-NST2(1-184) (Arabidopsis thaliana, UniProt Q9M274 1-184); assay: as above; settings: protein: recombinant; tags: GST; chain copies: 2; dsDNA, one strand shown
T2 sequence: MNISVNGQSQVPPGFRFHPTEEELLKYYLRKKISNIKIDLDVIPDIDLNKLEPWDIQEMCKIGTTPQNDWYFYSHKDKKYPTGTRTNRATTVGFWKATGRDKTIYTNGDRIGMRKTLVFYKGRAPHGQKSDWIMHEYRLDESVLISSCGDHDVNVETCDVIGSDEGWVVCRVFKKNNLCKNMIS
Procedure, shortened: as §1

Sequence | binding signal
TAAAGCAA | 0.262 E-score
TGCACGCA | 0.211 E-score
TACACGTA | 0.198 E-score
ATGGCGTG | 0.227 E-score
ACGTCACC | 0.237 E-score
AAGCAACA | 0.342 E-score
ACGTTAAC | 0.27 E-score
ATACACGC | 0.167 E-score
GACGTGTA | 0.193 E-score
ACACGCGA | 0.212 E-score
ATAACGTG | 0.221 E-score
AACGTACG | 0.184 E-score
CACACGTC | 0.079 E-score
CACGCCAC | 0.298 E-score
GCGTACGC | 0.251 E-score
ACACGTTA | 0.358 E-score
TATACGCA | 0.243 E-score

Sequence | binding signal
AGCGTAAG | 0.172 E-score
CACGCTTC | 0.188 E-score
CACGCATC | 0.125 E-score
GTACGCCA | 0.225 E-score
CACGTCAC | 0.217 E-score
TGCGTGAA | 0.198 E-score
ACGCTAAC | 0.289 E-score
ATTGCTTA | 0.288 E-score
AAAGCAAC | 0.277 E-score
TTAAGCAA | 0.334 E-score
ACGTAAAC | 0.317 E-score
ACGCAAGC | 0.299 E-score
ACACGCAT | 0.242 E-score
ATGTCGTG | 0.0589 E-score
ATTTCGTG | 0.136 E-score
ACGGAACA | 0.166 E-score

molecular target: T3, GST-NTL8 NAC domain (Arabidopsis thaliana, UniProt Q9XIN7 14-156); assay: as above; settings: protein: recombinant; tags: GST; chain copies: 2; dsDNA, one strand shown
T3 sequence: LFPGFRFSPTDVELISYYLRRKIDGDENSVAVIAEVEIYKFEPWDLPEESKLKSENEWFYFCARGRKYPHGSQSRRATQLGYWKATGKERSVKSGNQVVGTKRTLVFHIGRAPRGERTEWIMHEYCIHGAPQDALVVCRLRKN
Procedure, shortened: as §1

Sequence | binding signal
TAAAGCAA | 0.15 E-score
AAGCAACA | 0.194 E-score
GAGGAAAA | 0.402 E-score
AGCGTAAG | 0.0559 E-score
AAGGGAAA | 0.476 E-score
ATTGCTTA | 0.0937 E-score
AAAGCAAC | 0.0929 E-score
TTAAGCAA | 0.252 E-score
AGAGGAAA | 0.45 E-score

molecular target: T4, GST-SND1(1-203) (Arabidopsis thaliana, UniProt Q9LPI7 1-203); assay: as above; settings: protein: recombinant; tags: GST; chain copies: 2; dsDNA, one strand shown
T4 sequence: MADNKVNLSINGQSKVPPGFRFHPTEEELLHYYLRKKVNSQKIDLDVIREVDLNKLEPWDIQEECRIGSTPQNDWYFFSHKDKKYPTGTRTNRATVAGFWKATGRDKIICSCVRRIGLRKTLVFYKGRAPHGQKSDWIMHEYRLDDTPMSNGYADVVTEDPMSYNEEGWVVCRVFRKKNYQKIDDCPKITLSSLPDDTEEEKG
Procedure, shortened: as §1

Sequence | binding signal
TAAAGCAA | 0.42 E-score
TGCACGCA | 0.342 E-score
CGACACGC | 0.134 E-score
TACACGTA | 0.251 E-score
ATGGCGTG | 0.249 E-score
ACGTCACC | 0.408 E-score
AAGCAACA | 0.439 E-score
ACGTTAAC | 0.412 E-score
ATACACGC | 0.0978 E-score
GACGTGTA | 0.229 E-score
ACACGCGA | 0.309 E-score
ATAACGTG | 0.299 E-score
AACGTACG | 0.326 E-score
CACACGTC | 0.157 E-score
CACGCCAC | 0.386 E-score
GCGTACGC | 0.288 E-score
GAGGAAAA | 0.142 E-score
ACACGTTA | 0.413 E-score
TATACGCA | 0.298 E-score
AGCGTAAG | 0.4 E-score

Sequence | binding signal
CACGCTTC | 0.232 E-score
CACGCATC | 0.296 E-score
ATGCCGTG | 0.111 E-score
GTACGCCA | 0.398 E-score
CACGTCAC | 0.328 E-score
TGCGTGAA | 0.338 E-score
AAGGGAAA | 0.117 E-score
ACGCTAAC | 0.454 E-score
ATTGCTTA | 0.457 E-score
AAAGCAAC | 0.401 E-score
TTAAGCAA | 0.473 E-score
ACGTAAAC | 0.404 E-score
ACGCAAGC | 0.417 E-score
ACACGCAT | 0.295 E-score
ATGTCGTG | 0.118 E-score
TCACGGAA | 0.219 E-score
ATTTCGTG | 0.109 E-score
ACGGAACA | 0.217 E-score
AGAGGAAA | 0.144 E-score

molecular target: T5, GST-VND3 NAC domain (Arabidopsis thaliana, UniProt Q9FH59 12-162); assay: as above; settings: protein: recombinant; tags: GST; chain copies: 2; dsDNA, one strand shown
T5 sequence: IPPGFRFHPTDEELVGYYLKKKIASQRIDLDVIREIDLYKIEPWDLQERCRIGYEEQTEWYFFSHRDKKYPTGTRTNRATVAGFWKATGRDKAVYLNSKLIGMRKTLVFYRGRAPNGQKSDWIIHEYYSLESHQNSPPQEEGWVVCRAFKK
Procedure, shortened: as §1

Sequence | binding signal
TAAAGCAA | 0.135 E-score
TGCACGCA | 0.289 E-score
CGACACGC | 0.138 E-score
TACACGTA | 0.375 E-score
ATGGCGTG | 0.151 E-score
ACGTCACC | 0.239 E-score
AAGCAACA | 0.0696 E-score
ACGTTAAC | 0.209 E-score
ATACACGC | 0.167 E-score
GACGTGTA | 0.354 E-score
ACACGCGA | 0.0551 E-score
ATAACGTG | 0.191 E-score
AACGTACG | 0.308 E-score
CACACGTC | 0.199 E-score
CACGCCAC | 0.168 E-score
GCGTACGC | 0.0861 E-score
GAGGAAAA | 0.12 E-score
ACACGTTA | 0.277 E-score
TATACGCA | 0.29 E-score
AGCGTAAG | 0.131 E-score

Sequence | binding signal
CACGCTTC | 0.111 E-score
CACGCATC | 0.239 E-score
ATGCCGTG | 0.399 E-score
GTACGCCA | 0.07 E-score
CACGTCAC | 0.362 E-score
TGCGTGAA | 0.281 E-score
AAGGGAAA | 0.0609 E-score
ACGCTAAC | 0.127 E-score
ATTGCTTA | 0.16 E-score
AAAGCAAC | 0.0501 E-score
TTAAGCAA | 0.198 E-score
ACGTAAAC | 0.402 E-score
ACGCAAGC | 0.344 E-score
ACACGCAT | 0.351 E-score
ATGTCGTG | 0.362 E-score
TCACGGAA | 0.381 E-score
ATTTCGTG | 0.191 E-score
ACGGAACA | 0.352 E-score
AGAGGAAA | 0.0951 E-score

molecular target: T6, GST-VND7 NAC domain (Arabidopsis thaliana, UniProt Q9C8W9 9-158); assay: as above; settings: protein: recombinant; tags: GST; chain copies: 2; dsDNA, one strand shown
T6 sequence: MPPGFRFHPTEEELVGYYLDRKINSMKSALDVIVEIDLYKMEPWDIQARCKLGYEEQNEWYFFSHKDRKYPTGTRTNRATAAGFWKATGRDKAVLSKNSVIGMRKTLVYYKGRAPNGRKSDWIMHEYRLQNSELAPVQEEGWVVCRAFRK
Procedure, shortened: as §1

Sequence | binding signal
TAAAGCAA | 0.228 E-score
TGCACGCA | 0.32 E-score
CGACACGC | 0.198 E-score
TACACGTA | 0.406 E-score
ATGGCGTG | 0.155 E-score
ACGTCACC | 0.28 E-score
AAGCAACA | 0.146 E-score
ACGTTAAC | 0.207 E-score
ATACACGC | 0.0693 E-score
GACGTGTA | 0.338 E-score
ACACGCGA | 0.124 E-score
ATAACGTG | 0.109 E-score
AACGTACG | 0.209 E-score
CACACGTC | 0.176 E-score
CACGCCAC | 0.271 E-score
GCGTACGC | 0.346 E-score
GAGGAAAA | 0.114 E-score
ACACGTTA | 0.237 E-score
TATACGCA | 0.102 E-score
AGCGTAAG | 0.141 E-score

Sequence | binding signal
CACGCTTC | 0.127 E-score
CACGCATC | 0.232 E-score
ATGCCGTG | 0.447 E-score
GTACGCCA | 0.114 E-score
CACGTCAC | 0.395 E-score
TGCGTGAA | 0.263 E-score
AAGGGAAA | 0.0885 E-score
ACGCTAAC | 0.113 E-score
ATTGCTTA | 0.172 E-score
AAAGCAAC | 0.145 E-score
TTAAGCAA | 0.227 E-score
ACGTAAAC | 0.266 E-score
ACGCAAGC | 0.332 E-score
ACACGCAT | 0.33 E-score
ATGTCGTG | 0.37 E-score
TCACGGAA | 0.436 E-score
ATTTCGTG | 0.157 E-score
ACGGAACA | 0.409 E-score
AGAGGAAA | 0.0583 E-score
